Bioassay records: PubChem BioAssay, National Center for Advancing Translational Sciences (NCATS)
TDP1 cell noCPT: qHTS for Inhibitors of human tyrosyl-DNA phosphodiesterase 1 (TDP1): qHTS in cells in absence of CPT; DT40 Tdp1-/- hTDP1 cells, no CPT, ATP luminescence, 48 h; Potency, µM (titrated, usually from 46.2 µM), without a hit: top-dose activity change, negative = growth inhibition, actives largely listed as inhibitors; hit rate 15% among 420,000; note: potency is the fitted concentration of half-maximal effect; % is set by controls: 0 for no effect and ±100 for the full control effect; nearly all actives have a fitted effect of over 55% in size
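DT40 Tdp1-/-;hTDP1 cells, no CPT (DMSO vehicle only), 400 cells/well; compounds pin-transferred; ≥48 hr, 37 °C; CellTiter-Glo 30 min RT dark, luminescence read.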
ClpP mod: qHTS Assay for Activators of ClpP; ATP-dependent Clp protease proteolytic subunit (Bacillus subtilis (strain 168)), P80244; purified B. subtilis ClpP, FRET peptide cleavage, 20 min; Potency, µM (highest dose often 57.5 µM), inactives show at the top dose activity change, negative = active; hit rate 1.9% among 340,000; AID 651965, 2013; active = well fitted falling curve with a large enough effect; inconclusive = small, poorly fitted or top-dose-only effect; inactive = no such curve, though single readings can be large or run the other way; note: potency is the fitted concentration of half-maximal effect; the source files actives as falling curves though it sought activators and does not explain the sign; nearly all actives have a fitted effect of over 65% in size
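FRET quenching reversal measured ClpP activation: 10 microg/mL B. subtilis ClpP at pH 8 with the FRET-FV decapeptide, read at 430 nm after 320 nm excitation. The 20-min minus 0-min signal was scaled between DMSO/no-enzyme wells and ADEP (5.8 microM final).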
IL1B secr inh: qHTS for Inhibitors of Inflammasome Signaling: IL-1-beta AlphaLISA Primary Screen; THP-1 LPS/ATP IL-1B secretion, AlphaLISA, 16 h; active compounds read low; hit rate 4.7% among 360,000; activity change, % at 57.5 µM; in the data active = activity change below about -50%; inconclusive = mostly about -30% to -49%; note: % is set by controls: 0 for no effect and ±100 for the full control effect
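THP-1 cells pretreated 1 hr with compounds (up to 57.5 uM final), then stimulated with LPS (250 ng/mL final) plus ATP (1.25 mM final); secreted IL-1B measured by AlphaLISA after 16 hr, decreased signal indicating inhibition.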
DT40 TDP1 CPT: qHTS for Inhibitors of human tyrosyl-DNA phosphodiesterase 1 (TDP1): qHTS in cells in presence of CPT. chicken DT40 Tdp1-/-;hTDP1 cells + 20 nM CPT, ATP luminescence, 48 h. Potency, µM (highest dose often 46.2 µM), for inactives: at the top dose activity change, negative = growth inhibition, most hits filed as inhibitors. hit rate 12% among 420,000. AID 686979, 2013; note: potency is the fitted concentration of half-maximal effect; % is set by controls: 0 for no effect and ±100 for the full control effect; nearly all actives have a fitted effect of over 55% in size
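Chicken DT40 Tdp1-/- cells complemented with human TDP1, 400 cells/well, exposed to compounds plus 20 nM camptothecin for at least 48 h at 37 C; viability read as ATP content by CellTiter-Glo luminescence.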
D3 antag: qHTS of D3 Dopamine Receptor Antagonist: qHTS | D(3) dopamine receptor (Homo sapiens), P35462 | D3R cells, DiscoveRx beta-arrestin luminescence, antagonist mode; active compounds read low | max response, negative = inhibition, % | hit rate 2.5% among 360,000; in the data active = max response below about -50%; inconclusive = no clear call, values can overlap the other calls; note: % is set by controls: 0 for no effect and ±100 for the full control effect
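Cells expressing the human receptor were seeded at 1500 cells/well, incubated overnight at 37 degrees C in 5% CO2, then exposed to library compounds with dopamine controls for 90 minutes at 37 degrees C before luminescent detection.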
D3 ag: qHTS of D3 Dopamine Receptor Agonist: qHTS; D3R DiscoveRx beta-arrestin cells, luminescence, 90 min; AID 652048, 2013; max activation, %; hit rate 0.58% among 410,000; in the data active = max activation above about 30%; note: 0% is about no effect
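Cells at 1500/well, incubated overnight, then treated with pinned compounds (dopamine as control) for 90 min at 37 degrees C. DiscoveRx reagent added for 30 - 60 minutes at room temperature; luminescence read.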
Numbers without * were called inactive; ? = inconclusive; . = no result given; [ ] = remark or other dose. Rows were chosen to be rich in hits. Some 21% of all compounds tested hit in one or more screens of this group. Unless noted, calls come from the whole dose curve; as a rule, active = well fitted inhibition curve with a large enough effect; inconclusive = small, poorly fitted or top-dose-only effect; inactive = flat fitted curve, though single readings scatter.

SMILES | TDP1 cell noCPT | ClpP mod | IL1B secr inh | DT40 TDP1 CPT | D3 antag | D3 ag
CC(C)c1ccc(N2C(=O)NC(=O)/C(=C\C=C\c3ccco3)C2=O)cc1 | ? | . | -99.9* | ? | -14.6 | 0.6
CCc1ccc(NC(=O)CN2CC(c3ccccc3)CC2=O)cc1 (stereo unspecified) | -19.3% | -0.5% | ? | -0.9% | 1.6 | 1.2
C[n+]1c(-c2ccccc2)cc(-c2ccc(O)cc2)cc1-c1ccccc1 | 20.6µM* | . | ? | 18.4µM* | 9.5 | 2.3
O=C(OCCN1CCCCC1)C(O)(c1ccccc1)c1ccccc1 | -0.5% | . | . | 7.4% | . | -9.3
c1ccc2sc(C3(N4CCCC4)CCCCC3)cc2c1 | 20.6µM* | . | . | ? | . | .
C1=C(c2c[nH]c3ccccc23)CCN(Cc2ccccc2)C1 | 4.61µM* | -10.5% | 0.0 | 9.2µM* | -101.1* | -20.6
CCOc1ccc(CC(=O)Nc2ccc3c(c2)N(C)C(=O)c2ccccc2S3)cc1OCC | ? | 0.4% | . | ? | . | 15.0
C[C@H]1CC[C@@H]2[C@@H](C)[C@H]3[C@H](C[C@H]4[C@@H]5CC=C6CC(O[C@@H]7O[C@H](CO)[C@H](O)[C@H](O[C@@H]8O[C@H](CO)[C@@H](O)[C@H](O)[C@H]8O)[C@H]7O[C@H]7O[C@@H](C)[C@H](O)[C@@H](O)[C@H]7O)CC[C@]6(C)[C@H]5CC[C@]34C)N2C1 (stereo partly specified) | ? | . | . | ? | . | -1.0
O=P(O)(O)Oc1ccccc1P(=O)(c1ccccc1)c1ccccc1 | -9.8% | 0.6% | 47.7 | 18.0% | 1.2 | 2.5
C[C@@H]1CCCCO[C@@H](CN(C)S(=O)(=O)c2ccc(F)cc2)[C@@H](C)CN([C@H](C)CO)C(=O)c2cc(N(C)C)ccc2O1 | 20.6µM* | -3.5% | -16.7 | ? | ? | -10.0
On1ccccc1=S | 0.0092µM* | ? | -107.3* | 0.13µM* | -139.6* | -46.8
COc1ccc(Br)cc1C1SCC(=O)Nc2c1c(C)nn2-c1ccccc1C (stereo unspecified) | 18.4µM* | -0.4% | . | ? | . | 0.1
O=C(CC[N+](=O)[O-])OCC1OC(O)C(OC(=O)CC[N+](=O)[O-])[C@@H](OC(=O)CC[N+](=O)[O-])C1OC(=O)CC[N+](=O)[O-] (stereo partly specified) | 5.8µM* | . | . | ? | . | .
CC1=C/C(=N\NC(=S)NCCc2ccccc2)CC(C)(C)C1 | ? | . | -6.8 | ? | -7.5 | -15.5
CN(C)C1(CNC(=O)c2cc(S(=O)(=O)N3CCOCC3)c(Cl)cc2Cl)CCCCC1 | 8.8% | -0.9% | -6.7 | 2.6% | 5.9 | -5.3
Cc1[nH]c2ccc(OC(F)(F)F)cc2c1CCNCc1ccc(Cl)cc1 | 14.6µM* | . | -97.4* | 25.9µM* | -25.2 | -1.8
Oc1ccc(-[n+]2c(-c3ccccc3)cc(-c3ccccc3)cc2-c2ccccc2)cc1 | 0.651µM* | 3.2% | -95.1* | 1.16µM* | 9.4 | -0.5
COc1cccc(C(c2nnnn2-c2c(C)cccc2C)N2CCC(n3c(=O)[nH]c4ccccc43)CC2)c1OC (stereo unspecified) | 5.8µM* | 0.0% | -84.3* | 5.8µM* | 14.1 | 5.3
N#CC(c1ccccc1)N1CCOCC1 (stereo unspecified) | 18.8% | -0.8% | -12.0 | -6.3% | -6.3 | 8.7
COc1cccc(-n2c(CN3CCN(C)CC3)nc3ccc([N+](=O)[O-])cc3c2=O)c1 | ? | -3.0% | 0.0 | ? | 1.8 | 9.9
COC(=O)C1=C(c2cc3ccccc3s2)C[C@@H]2CC[C@H]1N2C(=O)N1CCOCC1 | 7.31µM* | -0.9% | 29.8 | 9.2µM* | 17.7 | -9.8
CCN1C[C@]2(COC)CC[C@H](O)[C@@]34C5C[C@@H]6[C@@H](OC)C[C@@](O)(C5[C@H]6O)[C@](O)([C@@H](OC)C23)[C@@H]14 (stereo partly specified) | -9.6% | 2.1% | 4.3 | 7.9% | 24.5 | 12.7
O=C(Nc1cc(C(F)(F)F)cc(C(F)(F)F)c1)c1cccn(Cc2ccccc2Cl)c1=O | ? | -5.2% | . | ? | . | 1.0
COc1cccc(-n2c(O)c(C=NCCN3CCNCC3)c(=O)[nH]c2=S)c1 | -5.9% | . | 14.3 | 15.2% | -7.7 | 14.1
Cc1ccc2c(c1)C1CN(C)CCC1N2C(=O)Nc1cccc(Cl)c1 (stereo unspecified) | 23.1µM* | 0.2% | -52.6* | ? | -24.3 | -55.6
SMILES | TDP1 cell noCPT | ClpP mod | IL1B secr inh | DT40 TDP1 CPT | D3 antag | D3 ag
CN1CCN(c2ccc([N+](=O)[O-])c(NCC3CCCO3)c2)CC1 (stereo unspecified) | ? | -0.4% | 11.6 | -22.4% | 0.0 | 44.2*
COP(=O)(OC)c1nc(-c2ccccc2)oc1NCc1ccccc1 | ? | -0.7% | -5.6 | -12.2% | 5.5 | -18.2
OC(c1ccc(F)cc1)(c1ccc(F)cc1)[C@@H]1CCCN1 | 16.4µM* | -2.8% | -26.6 | ? | 0.0 | -7.2
CCOc1cc2[nH]c(=O)n(CCCC(=O)N3CCN(c4cccc(Cl)c4)CC3)c(=O)c2cc1OCC | 3.26µM* | -17.2% | . | 5.8µM* | . | 27.9
C[C@](N)(CCP(=O)(O)O)C(=O)O | 17.3% | -5.3% | -7.0 | 8.4% | -11.0 | -16.0
N#Cc1cc2c(nc1SCC(=O)Nc1cc(Cl)ccc1Cl)C1CCN2CC1 | ? | 31.5% | 125.5 | 18.4µM* | 23.3 | 2.8
Clc1ccc(-c2csc3ncnc(Sc4nnnn4C4CC4)c23)cc1 | 3.16µM* | -7.6% | . | 5.01µM* | . | .
Cc1cc(=O)oc2cc3c(cc12)CCCN3 | -17.0% | 4.0% | 11.1 | 2.1% | 16.2 | -5.3
O=C(O)[C@H]1NC[C@H]2C[C@H]21 | -2.1% | . | 10.7 | -5.7% | 21.1 | 1.5
O=C1NC(=S)NC(=O)C1=Cc1ccc2c(c1)CCN2CCCCl | 14.6µM* | -3.3% | 12.0 | ? | -18.7 | 0.7
CC(C)c1ccc(N2C(=O)NC(=O)/C(=C\c3cnc(-c4ccccc4)nc3)C2=O)cc1 | ? | -0.7% | -4.1 | ? | -8.6 | -0.6
COc1cc(CCN)cc(OC)c1OC | -13.0%[92.5 µM] | . | . | 4.7%[92.5 µM] | . | 7.3
